target: ICAM4; experiment: pooled miR-30 sensor sort-seq; sequence = guide strand; conditions: shRNA
Also: reference of the scale not given here.

Row | Sequence | sensor-assay potency score (higher = more potent)
1 | TAGCCCACCGGGAACACTGTAG | -0.579
2 | TAGCTAGGCACTTGCATAGGTA | -0.927
3 | TTTTTCTCGCTCAGCCGGCATA | -1.31
4 | TTTGTAGGCGGTGATCCTGGAG | -0.0996
5 | TTTTCCTGCGCAGGTCACGAGG | -1.77

target: ICOS; experiment: as above; conditions: shRNA

Row | Sequence | sensor-assay potency score (higher = more potent)
6 | TTGTGATTCATAAATATGCAAA | -1.24
7 | TAAAATTTGTACACCTCCGTTG | -0.108
8 | TAAACTACAACATAATCCCAGT | -0.438
9 | TTTAAGAATCTTTCTAGCCAAA | -1.13
10 | TAGTATGATAGTGAAATGCGGA | -0.711
11 | TAAACATCTCATAATTGGCAGA | -0.689
12 | TTGTGAAATATAAACATCTCAT | -0.925
13 | TTGACTGATACAGTCATTCTTC | 0.168
14 | TTTGTCTTAGTGAGATCGCAGA | -0.78
15 | TTTTGTCTTAGTGAGATCGCAG | -0.217
16 | TTGTGAATTATTATTCATCTTG | -0.481
17 | TACTGTACTGTACACATCCAGC | -0.859

target: IDI2; experiment: as above; conditions: shRNA

Row | Sequence | sensor-assay potency score (higher = more potent)
18 | TTATTTGTAAGCATATTACTGA | 0.0641
19 | TTGTGAAGCTCCACAAACGGGG | -0.921
20 | TAAACGTCGAGTCACTTGGCTG | -1.26
21 | TTGTCATGAACACAATGTCCTC | -1.35
22 | TTTCGTTTCACTGGGATCCGGG | -0.0224
23 | TAACCTTATCATTCTCATCCAC | -0.207
24 | TAGTGATTTATACATGATGGGC | -1.3
25 | ATTCTCATCCACAACAATCAGC | -0.745
26 | TAGGATGCAAGATTGAATGTGT | 0.9
27 | TTTCGTGTCCGACCTCTGCTGT | -0.749
28 | TTTTCTTCCAGTTCTGCTGGGT | 0.298
29 | TTTCTCAATGTTTTCGTTCAGA | -0.492

target: IER5; experiment: as above; conditions: shRNA

Row | Sequence | sensor-assay potency score (higher = more potent)
30 | ATAAGGTCTTTCCACTTCGGGC | -1.59
31 | TAAAAATATATCTTTTCTCTAT | -0.862
32 | TTCCAAGCTTGAACTCTTCTGT | 0.444
33 | TTATGCAGCTTGATGCCGCCGC | -0.467
34 | TACAAAAATCAATACAACGAAG | -1.23
35 | TTCTTATGCAGCTTGATGCCGC | -0.805
36 | TTCATGTCTCTCAGCACCGGCT | -0.831
37 | TTATCGCAGCAGATCTGCCCGG | -0.618
38 | TTGTAGATCTTGCCCAGAGAGA | -1.34
39 | TATCGCAGCAGATCTGCCCGGG | -0.199
40 | TTTCCTAGAGTAATCACAGGAT | 0.282
